Data published in the supplement of paper PMC10849652.
The full data set covers some 8,800 targets. This sample favours those with a hit. About 0.5% of all pairs of compound and target were hits. Unmarked numbers belong to inactive results.

How the values were obtained:
Test in all cases: log2 fold change, soluble protein after heating vs DMSO (PISA); higher = thermal stabilisation; K562 lysate, 10 uM; active = over 0.2 and 3.5 SD of the protein, either way, in both replicates (recomputed)
nilotinib = compound: Cc1cn(-c2cc(NC(=O)c3ccc(C)c(Nc4nccc(-c5cccnc5)n4)c3)cc(C(F)(F)F)c2)cn1 [nilotinib]
In short: (§1)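 Following dounce homogenisation of K562 pellets in PBS pH 7.4 with 1 mM MgCl2, crude extract at 1 mg/mL protein was incubated for 30 min with 10 μM compound. Aliquots were then heated for 3 min over 48°C-58°C and pooled, NP-40 was added to 0.5% at 4°C, and soluble protein was recovered as the supernatant at 21,000xg for 90 min. Channel-sum-equalised TMTpro 16plex LC-MS/MS quantified this protein. Each value, from duplicates, is a log-two fold change in thermal stability relative to solvent controls.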

[1] = compound: Cc1nc(Nc2n[nH]c3c2CN(C(=O)N[C@H](CN(C)C)c2ccccc2)C3(C)C)c2sccc2n1
In short: as §1

dasatinib = compound: Cc1nc(Nc2ncc(C(=O)Nc3c(C)cccc3Cl)s2)cc(N2CCN(CCO)CC2)n1 [dasatinib]
In short: as §1

[2] = compound: Cc1ncc(-c2ccnc(Nc3ccc(S(C)(=O)=O)cc3)n2)n1C(C)C
In short: as §1

[3] = compound: Cn1cc(-c2ccc3c(c2)CCN3C(=O)Cc2cccc(C(F)(F)F)c2)c2c(N)ncnc21
In short: as §1

quisinostat = compound: Cn1cc(CNCC2CCN(c3ncc(C(=O)NO)cn3)CC2)c2ccccc21 [quisinostat]
In short: as §1

tipifarnib = compound: Cn1cncc1[C@@](N)(c1ccc(Cl)cc1)c1ccc2c(c1)c(-c1cccc(Cl)c1)cc(=O)n2C [tipifarnib]
In short: as §1

[4] = compound: NC(=O)Nc1cc(-c2cccc(F)c2)sc1C(=O)N[C@H]1CCCNC1
In short: as §1

[5] = compound: NC(=O)c1cnc(N[C@@H]2CCCC[C@@H]2N)nc1Nc1cccc(-n2nccn2)c1
In short: as §1

[6] = compound: NC1(c2ccc(-c3nc4ccn5c(=O)[nH]nc5c4cc3-c3ccccc3)cc2)CCC1
In short: as §1

[7] = compound: NCC(=O)Nc1ccc(-n2nc(C(F)(F)F)cc2-c2ccc3c(ccc4ccccc43)c2)cc1
In short: as §1

vorinostat = compound: O=C(CCCCCCC(=O)Nc1ccccc1)NO [vorinostat]
In short: as §1

silmitasertib = compound: O=C(O)c1ccc2c(c1)nc(Nc1cccc(Cl)c1)c1ccncc12 [silmitasertib]
In short: as §1

[8] = compound: O=C1NC(=O)C(c2cnc3ccccn23)=C1c1cn2c3c(cc(F)cc13)CN(C(=O)N1CCCCC1)CC2
In short: as §1

entospletinib = compound: c1cn2cc(-c3ccc4cn[nH]c4c3)nc(Nc3ccc(N4CCOCC4)cc3)c2n1 [entospletinib]
In short: as §1

Sequence of UniProt P55212 (P55212 whole entry, looked up): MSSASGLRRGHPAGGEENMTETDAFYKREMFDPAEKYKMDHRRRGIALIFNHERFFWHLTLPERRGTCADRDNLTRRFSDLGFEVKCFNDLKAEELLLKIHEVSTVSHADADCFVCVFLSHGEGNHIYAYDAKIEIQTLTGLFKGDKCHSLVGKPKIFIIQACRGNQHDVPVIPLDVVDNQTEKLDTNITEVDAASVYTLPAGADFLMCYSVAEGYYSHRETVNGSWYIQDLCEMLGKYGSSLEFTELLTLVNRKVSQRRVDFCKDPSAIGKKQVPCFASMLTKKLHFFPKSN
Sequence of UniProt Q86YS7 (Q86YS7 whole entry, looked up): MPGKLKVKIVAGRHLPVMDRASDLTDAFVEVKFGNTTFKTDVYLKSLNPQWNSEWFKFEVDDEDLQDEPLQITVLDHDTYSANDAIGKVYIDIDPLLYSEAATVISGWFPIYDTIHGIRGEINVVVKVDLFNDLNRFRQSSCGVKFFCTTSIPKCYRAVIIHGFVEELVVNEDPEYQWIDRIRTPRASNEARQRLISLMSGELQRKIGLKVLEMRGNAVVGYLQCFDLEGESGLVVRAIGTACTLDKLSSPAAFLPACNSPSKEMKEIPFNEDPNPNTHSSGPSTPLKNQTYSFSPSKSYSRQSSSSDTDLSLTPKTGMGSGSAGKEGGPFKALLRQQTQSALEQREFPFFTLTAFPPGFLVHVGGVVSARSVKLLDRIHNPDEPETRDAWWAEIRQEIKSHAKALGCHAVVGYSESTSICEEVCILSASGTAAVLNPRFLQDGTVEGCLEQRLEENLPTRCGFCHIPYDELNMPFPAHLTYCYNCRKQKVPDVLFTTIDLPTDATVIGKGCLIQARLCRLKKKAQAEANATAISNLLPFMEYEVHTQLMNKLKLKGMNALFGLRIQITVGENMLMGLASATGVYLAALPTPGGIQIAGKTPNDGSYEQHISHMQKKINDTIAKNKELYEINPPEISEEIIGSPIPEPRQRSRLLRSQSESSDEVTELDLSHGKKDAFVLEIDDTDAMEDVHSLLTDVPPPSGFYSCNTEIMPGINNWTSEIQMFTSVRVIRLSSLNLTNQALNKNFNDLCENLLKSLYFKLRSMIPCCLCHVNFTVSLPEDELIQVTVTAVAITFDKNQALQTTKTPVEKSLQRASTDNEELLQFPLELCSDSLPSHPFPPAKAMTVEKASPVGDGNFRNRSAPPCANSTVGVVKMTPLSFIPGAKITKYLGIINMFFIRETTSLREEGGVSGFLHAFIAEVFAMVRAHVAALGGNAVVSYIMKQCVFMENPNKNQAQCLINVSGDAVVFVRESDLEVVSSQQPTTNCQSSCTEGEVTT
Sequence of UniProt Q5BKX5 (Q5BKX5 whole entry, looked up): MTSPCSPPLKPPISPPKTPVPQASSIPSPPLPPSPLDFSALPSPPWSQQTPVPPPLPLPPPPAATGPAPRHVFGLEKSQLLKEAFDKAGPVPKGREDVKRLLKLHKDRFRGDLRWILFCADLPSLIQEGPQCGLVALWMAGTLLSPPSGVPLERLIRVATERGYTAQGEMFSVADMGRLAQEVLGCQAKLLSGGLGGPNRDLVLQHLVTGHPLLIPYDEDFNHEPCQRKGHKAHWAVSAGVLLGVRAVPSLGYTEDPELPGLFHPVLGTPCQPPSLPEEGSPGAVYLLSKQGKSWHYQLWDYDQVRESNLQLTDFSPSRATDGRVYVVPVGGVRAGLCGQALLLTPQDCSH
Sequence of UniProt Q8IWZ6 (Q8IWZ6 whole entry, looked up): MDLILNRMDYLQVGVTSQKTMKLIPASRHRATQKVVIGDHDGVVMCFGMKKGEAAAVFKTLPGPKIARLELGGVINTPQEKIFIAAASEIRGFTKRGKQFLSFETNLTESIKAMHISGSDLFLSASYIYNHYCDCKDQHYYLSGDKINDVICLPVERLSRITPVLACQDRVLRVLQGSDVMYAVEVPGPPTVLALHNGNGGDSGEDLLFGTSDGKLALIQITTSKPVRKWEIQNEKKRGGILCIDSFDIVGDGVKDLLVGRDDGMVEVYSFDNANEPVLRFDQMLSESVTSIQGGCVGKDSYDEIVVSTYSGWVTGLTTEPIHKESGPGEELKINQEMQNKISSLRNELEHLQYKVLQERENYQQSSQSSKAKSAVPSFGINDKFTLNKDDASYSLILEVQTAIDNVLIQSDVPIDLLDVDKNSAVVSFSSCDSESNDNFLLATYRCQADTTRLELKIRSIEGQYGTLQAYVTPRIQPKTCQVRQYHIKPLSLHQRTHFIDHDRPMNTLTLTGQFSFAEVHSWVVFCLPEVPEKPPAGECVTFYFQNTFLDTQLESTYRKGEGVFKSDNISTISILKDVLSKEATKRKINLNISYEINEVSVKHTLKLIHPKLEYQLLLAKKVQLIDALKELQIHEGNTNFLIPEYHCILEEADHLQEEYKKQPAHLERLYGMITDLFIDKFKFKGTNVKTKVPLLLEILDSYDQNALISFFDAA
Sequence of UniProt Q9Y6K0 (Q9Y6K0 whole entry, looked up): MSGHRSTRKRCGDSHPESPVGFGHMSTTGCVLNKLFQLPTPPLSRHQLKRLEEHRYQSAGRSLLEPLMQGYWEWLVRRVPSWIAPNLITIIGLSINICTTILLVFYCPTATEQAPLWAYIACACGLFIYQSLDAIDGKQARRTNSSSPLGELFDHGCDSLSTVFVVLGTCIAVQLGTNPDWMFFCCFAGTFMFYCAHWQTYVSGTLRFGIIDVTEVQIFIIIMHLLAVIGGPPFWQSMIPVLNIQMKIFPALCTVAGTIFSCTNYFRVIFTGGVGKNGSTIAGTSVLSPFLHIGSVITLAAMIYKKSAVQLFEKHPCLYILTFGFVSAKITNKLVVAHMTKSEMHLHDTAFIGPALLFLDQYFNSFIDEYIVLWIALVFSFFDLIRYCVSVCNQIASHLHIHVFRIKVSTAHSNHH
Sequence of UniProt Q96ER9 (Q96ER9 whole entry, looked up): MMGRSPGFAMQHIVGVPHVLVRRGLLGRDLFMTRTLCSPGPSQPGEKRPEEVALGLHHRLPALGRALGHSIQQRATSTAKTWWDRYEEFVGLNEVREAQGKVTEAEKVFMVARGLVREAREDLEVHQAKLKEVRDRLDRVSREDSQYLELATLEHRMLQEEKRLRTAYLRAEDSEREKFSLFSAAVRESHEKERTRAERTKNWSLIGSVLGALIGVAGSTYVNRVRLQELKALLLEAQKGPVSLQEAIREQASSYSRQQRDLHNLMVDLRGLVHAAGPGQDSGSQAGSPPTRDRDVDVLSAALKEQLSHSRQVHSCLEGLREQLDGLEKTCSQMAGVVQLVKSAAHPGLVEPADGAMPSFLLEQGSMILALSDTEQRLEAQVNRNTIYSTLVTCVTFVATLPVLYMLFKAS
Sequence of UniProt P06493 (P06493 whole entry, looked up): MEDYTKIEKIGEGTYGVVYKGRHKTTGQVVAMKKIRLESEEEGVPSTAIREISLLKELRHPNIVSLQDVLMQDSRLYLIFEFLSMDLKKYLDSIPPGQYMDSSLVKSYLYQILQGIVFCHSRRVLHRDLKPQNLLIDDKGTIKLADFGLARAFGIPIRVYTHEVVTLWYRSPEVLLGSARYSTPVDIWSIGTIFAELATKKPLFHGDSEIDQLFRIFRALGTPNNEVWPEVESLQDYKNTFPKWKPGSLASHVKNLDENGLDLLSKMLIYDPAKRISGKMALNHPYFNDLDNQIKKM
Sequence of UniProt Q5U623 (Q5U623 whole entry, looked up): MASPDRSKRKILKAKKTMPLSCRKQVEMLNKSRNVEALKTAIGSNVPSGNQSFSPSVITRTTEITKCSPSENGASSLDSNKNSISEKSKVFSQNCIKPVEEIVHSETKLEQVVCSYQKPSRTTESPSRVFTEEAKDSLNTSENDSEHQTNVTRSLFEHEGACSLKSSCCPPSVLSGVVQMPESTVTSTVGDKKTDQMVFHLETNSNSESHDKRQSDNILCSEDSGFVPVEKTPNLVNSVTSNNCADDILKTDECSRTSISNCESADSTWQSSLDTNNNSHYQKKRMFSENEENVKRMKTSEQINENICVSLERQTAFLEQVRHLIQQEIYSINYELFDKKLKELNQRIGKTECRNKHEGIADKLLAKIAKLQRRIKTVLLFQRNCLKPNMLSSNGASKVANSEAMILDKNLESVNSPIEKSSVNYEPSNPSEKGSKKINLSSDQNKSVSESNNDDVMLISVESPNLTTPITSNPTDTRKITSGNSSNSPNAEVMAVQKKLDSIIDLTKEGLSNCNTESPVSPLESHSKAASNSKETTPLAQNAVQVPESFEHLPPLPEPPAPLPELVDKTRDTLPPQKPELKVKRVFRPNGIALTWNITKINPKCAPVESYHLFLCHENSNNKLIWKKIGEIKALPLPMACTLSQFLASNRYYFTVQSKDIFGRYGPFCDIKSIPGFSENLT
Sequence of UniProt Q96LT7 (Q96LT7 whole entry, looked up): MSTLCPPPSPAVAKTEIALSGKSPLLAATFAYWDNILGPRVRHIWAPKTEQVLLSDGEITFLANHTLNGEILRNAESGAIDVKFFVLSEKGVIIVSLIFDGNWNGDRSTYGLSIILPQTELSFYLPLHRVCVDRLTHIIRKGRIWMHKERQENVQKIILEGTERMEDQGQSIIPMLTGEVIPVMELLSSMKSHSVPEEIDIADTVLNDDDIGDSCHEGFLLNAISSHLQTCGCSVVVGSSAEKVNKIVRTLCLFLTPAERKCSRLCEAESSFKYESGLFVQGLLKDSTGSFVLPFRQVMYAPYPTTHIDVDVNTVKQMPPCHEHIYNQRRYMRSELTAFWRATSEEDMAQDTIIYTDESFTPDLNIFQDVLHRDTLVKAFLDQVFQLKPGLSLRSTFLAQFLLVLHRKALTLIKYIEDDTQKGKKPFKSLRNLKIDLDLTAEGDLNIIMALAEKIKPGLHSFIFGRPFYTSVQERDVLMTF
Sequence of UniProt P18859 (P18859 whole entry, looked up): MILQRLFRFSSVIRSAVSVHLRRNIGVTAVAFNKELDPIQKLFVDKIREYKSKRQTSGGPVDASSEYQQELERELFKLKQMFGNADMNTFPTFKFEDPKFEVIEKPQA
Sequence of UniProt Q9BUK0 (Q9BUK0 whole entry, looked up): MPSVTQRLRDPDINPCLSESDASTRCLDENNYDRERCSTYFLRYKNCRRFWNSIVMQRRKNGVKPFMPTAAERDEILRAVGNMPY

Target	log2 fold change (nilotinib)	log2 fold change [1]	log2 fold change (dasatinib)	log2 fold change [2]	log2 fold change [3]	log2 fold change (quisinostat)	log2 fold change (tipifarnib)	log2 fold change [4]	log2 fold change [5]	log2 fold change [6]	log2 fold change [7]	log2 fold change (vorinostat)	log2 fold change (silmitasertib)	log2 fold change [8]	log2 fold change (entospletinib)
CEPT1 (UniProt Q9Y6K0)	-0.053	-0.015	-0.018	0.028	0.06	-0.021	-0.068	0.028	-0.008	-0.094	-0.037	0.103	-0.016	0.029	-0.016
ATP5PF isoform 2 (UniProt P18859)	0.059	0.046	0.026	0.164	-0.013	0.11	0.066	-0.058	-0.029	-0.051	-0.002	0.206	-0.116	0.053	-0.003
C2CD5 isoform 3 (UniProt Q86YS7)	-0.036	0.074	-0.053	0.046	0.01	0.013	-0.053	0.024	0.01	-0.044	0.01	0.086	-0.059	0.049	0.009
C9orf72 (UniProt Q96LT7)	0.017	-0.063	-0.025	0.073	0.001	-0.034	-0.065	-0.03	0.015	-0.014		0.919 (active)	-0.045	-0.015	-0.129
CDC123 (UniProt O75794)	0.026	-0.011	-0.006	-0.104	0.033	0.008	-0.008	0.022	-0.009	0.017	-0.064	-0.019	0.015	-0.032	0.043
C19orf54 (UniProt Q5BKX5)	0.012	-0.006	-0.037	-0.016	0.006	0.006	-0.007	0.098	0.016	0.003	-0.052	-0.381 (active)	-0.004	-0.006	0.009
BBS7 (UniProt Q8IWZ6)	-0.039	0.065	-0.061	-0.03	0.489 (active)	0.06	-0.133	-0.044		0.14	-0.006	-0.354	0.133	-0.015	-0.007
CASP6 (UniProt P55212)	0.018	0.017	0.005	-0.026	-0.001	0.013	-0.027	-0.034	0.003	0.023	-0.014	-0.049	0.045	-0.018	-0.01
CDK11A (UniProt Q9UQ88)	-0.007	0.053	-0.016	0.085	-0.001	-0.031	-0.029	0.035	-0.029	-0.034		-0.329	0.049	-0.012	
CDK1 (UniProt P06493)	-0.026	0.018	-0.027	0.067	-0.02	0.003	0.015	0.012	0.127	0.015	0.029	-0.049		-0.055	0.006
CHCHD7 isoform 4 (UniProt Q9BUK0)	-0.147	0.031	-0.044	-0.147	0.041	-0.207	-0.117	0.055	-0.04		-0.031			-0.066	0.008
BRD4 (UniProt O60885)	0.034	-0.009	-0.018	0.019	-0.001	-0.091	-0.019	0.013	-0.051	-0.008	0.01	-0.115	-0.011	-0.02	-0.028
C3 (UniProt P01024)	0.001	0.027	0.069	-0.006	-0.022	-0.085	0.027	-0.025	-0.066	0.012	0.024	-0.098	0.008	0.062	-0.036
CCDC47 (UniProt Q96A33)	-0.012	-0.009	-0.016	0.025	-0.009	0.006	-0.025	0.014	0.019	-0.023	0.002	0.207 (active)	0.026	0.011	-0.007
CCDC51 (UniProt Q96ER9)	-0.037	-0.049	-0.016	0.035	-0.014	0.017	-0.082	0.02	-0.015	-0.04	0.002	0.153	0.011	0.015	-0.046
BLOC1S6 (UniProt Q9UL45)	-0.073	0.036	0.093	0.093	-0.008	0.042	-0.063	-0.049	-0.023	0.096	-0.022	-0.386 (active)	0.004	0.011	0.046
CCDC130 (UniProt P13994)						-0.583		-0.183		0.259		-0.003	0.173	-0.306	-0.076
C6orf120 (UniProt Q7Z4R8)			-0.007		0.147				0.017	0.041		0.273	-0.075		
CDK2 (UniProt P24941)	-0.01		0.018		0.01	-0.077	0.011	0.005	0.067	-0.012	-0.02	0.006	0.248	0.202	0.039
BRAF, A0A2R8Y8E0											0.017				-0.082
ATF7IP2 (UniProt Q5U623)	-0.003	0.008		-0.089		-0.336 (active)	-0.064	0.001	0.036	-0.127	0.066	0.027	0.002	-0.048	
CAD (UniProt H7BZB3)										0.551 (active)	0.113	-0.54	-0.006		-0.008
